Data on one sequence can be found in paper PMC7862700, “An all-to-all approach to the identification of sequence-specific readers for epigenetic DNA modifications on cytosine”.

What all share (test): DAPPL (digital affinity profiling via proximity ligation, sequencing); 10 mM Tris-HCl pH 7.5, 50 mM NaCl, 1 mM DTT, 4% glycerol, room temperature, 30 min; GST-TFs on glutathione beads, 16-mer random dsDNA library, 0.1% formaldehyde crosslink after washing; high values mean tight binding
Holding throughout (details): protein: recombinant; tags: N-terminal GST; dsDNA, one strand shown

For one experiment, the target named is T1, ELK1 (Homo sapiens, UniProt P19419 1-428).
T1 sequence: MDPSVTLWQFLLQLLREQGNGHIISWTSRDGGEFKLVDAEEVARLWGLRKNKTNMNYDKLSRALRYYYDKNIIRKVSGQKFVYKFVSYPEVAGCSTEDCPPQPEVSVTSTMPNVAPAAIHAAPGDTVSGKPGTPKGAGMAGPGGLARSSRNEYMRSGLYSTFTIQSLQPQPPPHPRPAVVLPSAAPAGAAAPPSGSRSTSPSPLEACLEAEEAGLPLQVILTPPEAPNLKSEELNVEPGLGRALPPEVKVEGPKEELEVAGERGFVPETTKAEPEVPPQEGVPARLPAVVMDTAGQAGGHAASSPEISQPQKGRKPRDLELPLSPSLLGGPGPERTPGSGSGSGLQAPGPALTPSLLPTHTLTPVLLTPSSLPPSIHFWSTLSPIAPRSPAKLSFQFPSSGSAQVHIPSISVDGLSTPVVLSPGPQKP
The gist of the method:
(§1)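 GST fusions of human transcription factors were expressed in yeast and captured with glutathione beads. Once given DNA barcodes and pooled alongside a tag-only sample, they were incubated for 30 min at room temperature with 200 nmole of a random double-stranded 16-mer DNA library in Tris/NaCl/DTT/glycerol buffer, then washed, crosslinked (0.1% formaldehyde), proximity-ligated, PCR-amplified and sequenced on an Illumina NextSeq500. The binding signal of each hexamer is its read frequency for a factor divided by its frequency for the tag-only sample.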

A further experiment addresses T2, GABPA (Homo sapiens, UniProt Q06546 1-454).
T2 sequence: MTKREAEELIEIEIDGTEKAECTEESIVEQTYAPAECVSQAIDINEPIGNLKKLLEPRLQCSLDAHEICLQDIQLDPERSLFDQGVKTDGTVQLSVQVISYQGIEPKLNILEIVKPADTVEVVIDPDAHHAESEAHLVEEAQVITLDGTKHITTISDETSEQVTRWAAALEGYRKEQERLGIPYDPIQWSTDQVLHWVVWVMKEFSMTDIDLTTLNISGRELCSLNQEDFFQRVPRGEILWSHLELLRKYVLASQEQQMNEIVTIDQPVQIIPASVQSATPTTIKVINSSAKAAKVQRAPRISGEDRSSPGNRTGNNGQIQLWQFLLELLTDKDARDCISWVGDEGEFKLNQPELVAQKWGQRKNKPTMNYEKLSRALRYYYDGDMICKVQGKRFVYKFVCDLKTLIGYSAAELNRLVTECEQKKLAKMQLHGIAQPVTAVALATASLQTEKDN
The essentials:
as §1

The target of a further experiment is T3, ERG (Homo sapiens, UniProt P11308 1-479).
T3 sequence: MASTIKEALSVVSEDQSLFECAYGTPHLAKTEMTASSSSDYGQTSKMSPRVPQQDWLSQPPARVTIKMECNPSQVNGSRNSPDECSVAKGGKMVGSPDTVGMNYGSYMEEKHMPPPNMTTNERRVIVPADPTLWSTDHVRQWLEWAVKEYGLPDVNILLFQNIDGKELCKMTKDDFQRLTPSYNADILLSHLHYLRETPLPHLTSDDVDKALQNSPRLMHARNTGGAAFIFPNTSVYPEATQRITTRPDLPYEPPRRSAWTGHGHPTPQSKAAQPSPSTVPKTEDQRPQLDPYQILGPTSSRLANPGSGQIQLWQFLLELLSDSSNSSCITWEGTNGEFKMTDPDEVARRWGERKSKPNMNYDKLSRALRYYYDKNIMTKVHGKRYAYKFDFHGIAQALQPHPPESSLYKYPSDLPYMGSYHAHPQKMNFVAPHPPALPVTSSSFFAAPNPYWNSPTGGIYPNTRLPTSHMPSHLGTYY
The gist of the method:
as §1

For the next experiment, the target named is ELF1 (Homo sapiens, UniProt P32519 1-619). The essentials:
as §1

Another experiment deals with T4, EHF (Homo sapiens, UniProt Q9NZC4 1-300).
T4 sequence: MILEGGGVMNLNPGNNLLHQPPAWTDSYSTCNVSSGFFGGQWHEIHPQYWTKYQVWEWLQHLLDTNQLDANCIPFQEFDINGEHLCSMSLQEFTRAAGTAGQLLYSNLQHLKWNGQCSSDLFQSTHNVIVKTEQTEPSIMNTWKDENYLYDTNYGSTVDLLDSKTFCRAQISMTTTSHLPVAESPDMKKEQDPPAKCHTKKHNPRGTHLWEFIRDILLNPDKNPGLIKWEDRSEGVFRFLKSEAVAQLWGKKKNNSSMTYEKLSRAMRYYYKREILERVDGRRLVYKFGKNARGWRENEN
The gist of the method: as §1

Another experiment has as its target SPIB (Homo sapiens, UniProt Q01892 1-262). The essentials: as §1
The target in a further experiment is T5, FEV (Homo sapiens, UniProt Q99581 1-238).
T5 sequence: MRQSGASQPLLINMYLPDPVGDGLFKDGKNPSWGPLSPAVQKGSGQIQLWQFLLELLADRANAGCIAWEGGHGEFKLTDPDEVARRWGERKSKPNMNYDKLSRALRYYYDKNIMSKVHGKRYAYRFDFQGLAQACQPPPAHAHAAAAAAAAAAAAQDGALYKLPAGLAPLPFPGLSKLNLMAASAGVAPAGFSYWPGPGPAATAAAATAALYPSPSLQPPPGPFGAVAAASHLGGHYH
The essentials:
as §1

For a further experiment, the target named is ETV5 (Homo sapiens, UniProt P41161 1-510). The essentials:
as §1

A further experiment deals with ELF4 (Homo sapiens, UniProt Q99607 1-663). The gist of the method:
as §1

For the next experiment, the target named is T6, ELK4 (Homo sapiens, UniProt P28324-2 1-405).
T6 sequence: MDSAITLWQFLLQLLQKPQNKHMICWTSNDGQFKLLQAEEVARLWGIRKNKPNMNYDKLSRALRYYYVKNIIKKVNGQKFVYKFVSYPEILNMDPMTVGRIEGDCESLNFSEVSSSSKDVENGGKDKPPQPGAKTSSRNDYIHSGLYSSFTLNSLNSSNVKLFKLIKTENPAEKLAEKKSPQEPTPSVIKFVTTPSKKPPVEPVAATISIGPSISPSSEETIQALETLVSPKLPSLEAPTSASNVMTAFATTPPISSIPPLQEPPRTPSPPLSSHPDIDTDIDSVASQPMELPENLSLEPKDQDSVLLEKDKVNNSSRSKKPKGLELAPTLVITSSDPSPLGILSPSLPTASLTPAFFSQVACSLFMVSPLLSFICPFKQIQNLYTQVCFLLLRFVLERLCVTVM
The essentials:
as §1

Sequence of ELF4 (Q99607 whole entry): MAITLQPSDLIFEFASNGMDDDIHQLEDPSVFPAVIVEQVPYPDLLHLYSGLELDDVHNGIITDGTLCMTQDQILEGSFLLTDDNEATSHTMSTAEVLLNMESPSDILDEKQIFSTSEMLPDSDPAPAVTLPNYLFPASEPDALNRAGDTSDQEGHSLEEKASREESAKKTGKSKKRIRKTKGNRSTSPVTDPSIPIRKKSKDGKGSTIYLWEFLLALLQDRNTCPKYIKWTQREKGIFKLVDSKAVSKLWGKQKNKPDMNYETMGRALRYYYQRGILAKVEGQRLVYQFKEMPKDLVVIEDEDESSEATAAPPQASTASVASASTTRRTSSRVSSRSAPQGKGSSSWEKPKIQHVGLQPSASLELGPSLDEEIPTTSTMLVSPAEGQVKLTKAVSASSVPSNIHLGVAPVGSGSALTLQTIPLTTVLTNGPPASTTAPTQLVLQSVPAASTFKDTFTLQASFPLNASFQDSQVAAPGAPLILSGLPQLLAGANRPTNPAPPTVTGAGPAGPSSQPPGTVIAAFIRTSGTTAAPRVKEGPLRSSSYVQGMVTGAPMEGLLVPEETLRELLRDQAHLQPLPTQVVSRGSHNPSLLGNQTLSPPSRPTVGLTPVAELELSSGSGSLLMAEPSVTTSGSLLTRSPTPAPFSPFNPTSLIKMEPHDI
Sequence of ETV5 (P41161 whole entry): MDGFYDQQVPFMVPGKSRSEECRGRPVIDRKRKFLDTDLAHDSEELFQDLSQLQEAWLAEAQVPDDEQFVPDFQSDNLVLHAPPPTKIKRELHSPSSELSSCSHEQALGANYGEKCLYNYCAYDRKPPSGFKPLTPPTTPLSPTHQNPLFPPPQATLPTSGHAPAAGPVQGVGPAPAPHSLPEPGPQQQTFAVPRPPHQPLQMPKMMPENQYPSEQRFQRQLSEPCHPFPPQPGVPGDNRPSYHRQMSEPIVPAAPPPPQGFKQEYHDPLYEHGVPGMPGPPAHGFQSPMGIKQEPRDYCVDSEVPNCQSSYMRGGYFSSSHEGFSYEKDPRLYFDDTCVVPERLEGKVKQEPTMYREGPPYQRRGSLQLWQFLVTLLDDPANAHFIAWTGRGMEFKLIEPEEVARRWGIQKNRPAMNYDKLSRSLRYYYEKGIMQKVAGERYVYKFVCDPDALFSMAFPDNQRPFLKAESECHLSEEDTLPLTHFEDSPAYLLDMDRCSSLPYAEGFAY
Sequence of ELF1 (P32519 whole entry): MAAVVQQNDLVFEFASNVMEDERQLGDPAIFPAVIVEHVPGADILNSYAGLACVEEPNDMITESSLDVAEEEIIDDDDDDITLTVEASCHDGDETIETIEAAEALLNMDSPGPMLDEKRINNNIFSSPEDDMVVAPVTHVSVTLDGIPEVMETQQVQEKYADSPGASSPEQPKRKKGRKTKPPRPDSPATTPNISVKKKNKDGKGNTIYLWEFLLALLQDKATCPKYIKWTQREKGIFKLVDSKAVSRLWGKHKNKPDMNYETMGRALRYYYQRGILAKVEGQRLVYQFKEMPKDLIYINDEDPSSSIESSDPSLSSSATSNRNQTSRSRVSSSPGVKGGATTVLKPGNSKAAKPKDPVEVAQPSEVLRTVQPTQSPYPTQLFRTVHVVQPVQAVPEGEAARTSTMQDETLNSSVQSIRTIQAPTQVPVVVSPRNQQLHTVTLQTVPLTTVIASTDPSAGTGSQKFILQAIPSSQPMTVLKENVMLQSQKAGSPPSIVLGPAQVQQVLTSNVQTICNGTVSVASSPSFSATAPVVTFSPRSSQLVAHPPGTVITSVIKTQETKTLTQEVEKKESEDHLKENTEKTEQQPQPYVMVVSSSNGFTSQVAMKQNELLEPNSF
Sequence of SPIB (Q01892 whole entry): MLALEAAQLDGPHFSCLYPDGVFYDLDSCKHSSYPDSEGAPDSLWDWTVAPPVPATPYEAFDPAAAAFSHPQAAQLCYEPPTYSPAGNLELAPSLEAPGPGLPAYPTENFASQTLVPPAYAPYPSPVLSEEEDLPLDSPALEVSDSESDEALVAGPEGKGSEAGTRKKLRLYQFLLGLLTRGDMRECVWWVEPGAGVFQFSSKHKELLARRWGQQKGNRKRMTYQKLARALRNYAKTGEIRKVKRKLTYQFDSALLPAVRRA

For GCTATC, the binding signal in the experiment with ELK1 is 1.07 fold enrichment (6-mer frequency, TF over GST control); with GABPA it was 1.1 fold enrichment (6-mer frequency, TF over GST control); with ERG, 1.13 fold enrichment (6-mer frequency, TF over GST control); with ELF1, 1.14 fold enrichment (6-mer frequency, TF over GST control); in the experiment with EHF, 1.14 fold enrichment (6-mer frequency, TF over GST control); with SPIB, 1.1 fold enrichment (6-mer frequency, TF over GST control). Moreover, the binding signal with FEV was 1.08 fold enrichment (6-mer frequency, TF over GST control); in the experiment with ETV5, 1.09 fold enrichment (6-mer frequency, TF over GST control); with ELF4, 1.14 fold enrichment (6-mer frequency, TF over GST control); in the experiment with ELK4 it was 1.13 fold enrichment (6-mer frequency, TF over GST control).
